FLuc modulator: counter-screen for miR-21 project: firefly luciferase inhibitors or activators; P08659; purified FLuc, Km substrates, luminescence inhibition; Potency, µM (titrated, usually from 57.5 µM), for inactives: at the highest dose activity change, negative = inhibition, usual class: inhibitors; 360,000 tested, 6.9% active; AID 588342;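 further: plate controls were vehicle for no effect and reference inhibitor for full effect; nearly all actives have a fitted effect of over 55% in size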
Target sequence (P08659 whole entry, looked up): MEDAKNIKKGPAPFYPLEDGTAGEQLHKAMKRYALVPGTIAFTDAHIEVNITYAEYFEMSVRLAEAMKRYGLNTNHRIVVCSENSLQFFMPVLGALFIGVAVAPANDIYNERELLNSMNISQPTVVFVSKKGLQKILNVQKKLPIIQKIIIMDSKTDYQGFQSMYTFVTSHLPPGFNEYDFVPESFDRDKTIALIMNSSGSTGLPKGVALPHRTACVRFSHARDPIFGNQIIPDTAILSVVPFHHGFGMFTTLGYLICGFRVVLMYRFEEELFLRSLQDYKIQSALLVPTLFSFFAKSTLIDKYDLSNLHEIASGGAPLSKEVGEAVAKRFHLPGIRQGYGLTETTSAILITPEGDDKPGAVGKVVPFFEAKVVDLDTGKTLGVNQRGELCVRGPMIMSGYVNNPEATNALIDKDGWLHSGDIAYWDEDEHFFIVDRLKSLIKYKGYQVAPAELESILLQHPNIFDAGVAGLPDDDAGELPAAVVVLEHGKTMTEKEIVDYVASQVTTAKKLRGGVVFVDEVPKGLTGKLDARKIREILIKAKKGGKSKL
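Biochemical qHTS of compounds, final roughly 60 µM downward over six points, against 10 nM purified firefly luciferase using Km concentrations of substrates (10 uM D-luciferin, 10 uM ATP) in Tris acetate pH 7.5 buffer; luminescence output.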
ELG1 genotox: inducers of genotoxicity in HEK293T ELG1-luciferase cells. Potency, µM (highest dose often 46 µM), without a hit: at the top dose activity change, positive = activation, usual class: activators. 330,000 tested, 1.3% active. HEK293T ELG1-luciferase reporter, luminescence, 16 h; further: % of control where 0% means no effect; nearly all actives have a fitted effect of over 60% in size
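HEK293T cells expressing luciferase-tagged ELG1 were exposed to compound or DMSO vehicle for 16 hr at 37 °C and 5% CO2. Luciferase activity was then measured with ONE-Glo after 30 min at room temperature.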
ELG1 repair inh: inhibitors of ELG1-dependent DNA repair in HEK293T cells; HEK293T ELG1-luciferase reporter, luminescence, 16 h; DNA damage induced by 5-fluorouridine; Potency, µM (top dose mostly 46.1 µM), without a hit: at the highest dose activity change, negative = inhibition, actives largely listed as inhibitors; 330,000 tested, 2.3% active; further: on the % scale 0 is the no-effect control and ±100 the full control effect; nearly all actives have a fitted effect of over 55% in size
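Luminescence from the luciferase reporter, measured 30 min after ONE-Glo reagent at room temperature, was the read-out. Beforehand, 2,000 cells per well were exposed for 16 hr at 37 °C to 5-fluorouridine together with compound or vehicle.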
NPC1 prom act: NPC1 promoter activation | 320,000 tested, 2.4% active | Potency, µM (titrated, usually from 9.22 µM), for the others: top-dose activation, actives largely listed as activators | AID 485313 | Huh7 NPC1 promoter luciferase reporter, 24 h; further: % of control where 0% means no effect; nearly all actives have a fitted effect of over 60% in size
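In 1536-well qHTS, Huh7 cells harboring an NPC1 promoter–luciferase construct received compound for 24 h; activation was quantified by luminescence following luciferase reagent addition.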
Rab9 prom act: activates the Rab9 promoter | Huh7 Rab9 promoter-luciferase reporter, luminescence, 24 h | Potency, µM (highest dose often 9.22 µM), without a hit: at the top dose activation, negative = inhibition, most hits filed as activators | 320,000 tested, 2.8% active | AID 485297; further: % of control where 0% means no effect; nearly all actives have a fitted effect of over 60% in size
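Huh7 cells stably carrying a Rab9 promoter-luciferase reporter, 1500 cells per well in OP-MEM I with 10% FBS, treated with compound 24 hours at 37C. Luciferase activity read by luminescence after 10 minutes with Amplite reagent.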
SMN2 splice enh: SMN2 splice variant enhancement; AID 1458; 210,000 tested, 2.8% active; Potency, µM (series often up to 46.1 µM), without a hit: top-dose activity change, positive = activation, usual class: activators; HEK293 SMN2-luciferase splicing reporter, luminescence, 30-36 h; further: % of control where 0% means no effect; nearly all actives have a fitted effect of over 55% in size
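HEK293 cells carry an SMN2 minigene-luciferase reporter in which exon 7 inclusion puts luciferase in frame. Cells were seeded at 2000 cells/well, attached for 10-12 hours, then exposed to compounds for 30-36 hours at 37C before ONE-Glo luminescence.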
The depositor's hits bear a star; [ ] = remark or other dose. The list is not random: actives were taken first. Their share in the collection is about 9.4%. The call rests on the fitted dose curve; in most records, active means well fitted curve in the direction sought with a large enough effect; inconclusive means small, poorly fitted or top-dose-only effect, or another doubt; inactive means no such curve, though single readings can be large; an effect the other way counts as inactive or inconclusive. Potency means the concentration at half of the fitted maximal effect.

How did CCOC(=O)C1=C(COC(=O)CCOc2ccc(C)cc2)NC(=O)NC1C (configuration not stated) do in these assays?
FLuc modulator: -1%; ELG1 genotox: 20%; ELG1 repair inh: 26µM*; NPC1 prom act: -10%; Rab9 prom act: -8%

How did COc1cccc(CNC(=O)CCC2CCCN(C(=O)c3cc4ccccc4o3)C2)c1 (configuration not stated) do in these assays?
FLuc modulator: 13µM*; ELG1 genotox: 11%; ELG1 repair inh: 14%; NPC1 prom act: inconclusive; Rab9 prom act: 4.5µM*

How did Fc1ccc(CSc2nnc(-c3cccs3)o2)cc1 do in these assays?
FLuc modulator: inconclusive; ELG1 genotox: inconclusive; ELG1 repair inh: inconclusive; NPC1 prom act: -2%; Rab9 prom act: inconclusive; SMN2 splice enh: inconclusive

Results for Cc1ccc(NC(=O)CSc2nnc(C)c(=O)n2N)cc1Cl ?
FLuc modulator: 1%; ELG1 genotox: 5%; ELG1 repair inh: 9%; NPC1 prom act: -5%; Rab9 prom act: 3%

Results for COc1ccc([N+](=O)[O-])cc1NC(=O)C(C)N(C)Cc1cccc(OC)c1OC (configuration not stated) ?
FLuc modulator: 3%; ELG1 genotox: -12%; ELG1 repair inh: 9.2µM*; NPC1 prom act: -9%; Rab9 prom act: -5%; SMN2 splice enh: -30%

Results for COc1ccc2c(c1OC)C(=O)N1c3ccccc3C(=O)N(c3ccccc3F)C21 (configuration not stated) ?
FLuc modulator: 1%; ELG1 genotox: -19%; ELG1 repair inh: inconclusive; NPC1 prom act: 0%; Rab9 prom act: -7%; SMN2 splice enh: -18%

Results for Cc1ccc2cccc(OCCCOc3ccccc3F)c2n1 ?
FLuc modulator: 19µM*; ELG1 genotox: 3%; ELG1 repair inh: 2%; NPC1 prom act: -2%; Rab9 prom act: 13%

How did Cc1cccc(C(=O)NCCc2nc3ccccc3n2CCC(C)C)c1 do in these assays?
FLuc modulator: 2%; SMN2 splice enh: -16%

Results for CCCC(=O)N(C)c1nnc(-c2ccc(OC)cc2)s1 ?
FLuc modulator: 7.6µM*; ELG1 genotox: inconclusive; ELG1 repair inh: inconclusive; NPC1 prom act: 27%; Rab9 prom act: 4µM*; SMN2 splice enh: 10%

How did Cc1cc(C)c(S(=O)(=O)/N=C2/C=C(Sc3ncn[nH]3)C(=O)c3ccccc32)cc1C do in these assays?
FLuc modulator: inconclusive; ELG1 genotox: -15%; ELG1 repair inh: 21µM*; NPC1 prom act: -8%; Rab9 prom act: -4%; SMN2 splice enh: -83%

What do the screens show for `COc1ccc(NC(=O)Cn2c(=O)n(-c3ccccc3)c(=O)c3c4c(sc32)CCCC4)cc1`?
FLuc modulator: 1%; SMN2 splice enh: -1%

How did c1ccc(N2CCN(c3nc4cc5c(cc4s3)OCO5)CC2)cc1 do in these assays?
FLuc modulator: 1.1µM*; ELG1 genotox: 11%; ELG1 repair inh: inconclusive; NPC1 prom act: 0.79µM*; Rab9 prom act: 0.71µM*; SMN2 splice enh: inconclusive

What do the screens show for `CCN(CC)S(=O)(=O)c1cc(C(=O)O)ccc1OC`?
FLuc modulator: 3%; ELG1 genotox: 0%; ELG1 repair inh: 3%; NPC1 prom act: 8%; Rab9 prom act: -3%

Results for N[C@@H](CCCCO)C(=O)O ?
SMN2 splice enh: -20%[9.22 µM]

What do the screens show for `COc1cccc(CNC(=O)c2ccc(CS(=O)Cc3ccc(Cl)cc3)o2)c1` (configuration not stated)?
FLuc modulator: 6%

How did COc1ccc(C)cc1NC(=O)c1cccc(C(=O)Nc2cc(C)ccc2OC)n1 do in these assays?
FLuc modulator: 0%; ELG1 genotox: 0%; ELG1 repair inh: 12%; NPC1 prom act: -5%; Rab9 prom act: 1%

What do the screens show for `Cn1c(NC(=O)CCc2ccccc2)cc(=O)n(C)c1=O`?
FLuc modulator: 13µM*; ELG1 genotox: 16µM*; ELG1 repair inh: inconclusive; NPC1 prom act: inconclusive; Rab9 prom act: 2.8µM*; SMN2 splice enh: inconclusive

Results for COc1ccc(-c2nc(C)c(CCNC(=O)c3ccco3)s2)cc1 ?
FLuc modulator: 27µM*

How did O=C(c1cccc(Cl)c1)N1c2ncnn2C2(CCCCC2)[C@@H]2CCCC[C@@H]21 do in these assays?
FLuc modulator: -7%

What do the screens show for `CSc1ccc(-c2cc(=O)c3ccccc3o2)cc1`?
FLuc modulator: 4.8µM*; ELG1 genotox: 9.2µM*; ELG1 repair inh: inconclusive; NPC1 prom act: 24%; Rab9 prom act: inconclusive; SMN2 splice enh: 11µM*

Results for Cc1ccccc1/C=N/NC(=O)c1cccnc1 ?
FLuc modulator: inconclusive; ELG1 genotox: 8%; ELG1 repair inh: -4%; NPC1 prom act: -2%; Rab9 prom act: 0%

What do the screens show for `CCc1ccc(C2=CC(c3cccc(C)c3)n3c(nc4ccccc43)N2)cc1` (configuration not stated)?
FLuc modulator: 1.2µM*

How did O=C(NCC(c1ccco1)N1CCCC1)c1cccc(S(=O)(=O)N2CCOCC2)c1 (configuration not stated) do in these assays?
ELG1 genotox: 2%; ELG1 repair inh: 4%; NPC1 prom act: 0%; Rab9 prom act: -1%

How did CCOc1ccc(C(=O)N/N=C/c2ccccc2[N+](=O)[O-])cc1 do in these assays?
FLuc modulator: 1.7µM*; ELG1 genotox: inconclusive; ELG1 repair inh: inconclusive; NPC1 prom act: 2.2µM*; Rab9 prom act: 1.4µM*; SMN2 splice enh: 13µM*

How did CCOC(=O)c1cnc2ccc(C(=O)OC)cc2c1Nc1ccccc1CC do in these assays?
FLuc modulator: -11%; SMN2 splice enh: -28%

How did Cc1cccc(NC(=O)CN2C(=O)N/C(=C/c3cc(C)n(-c4cccnc4)c3C)C2=O)c1 do in these assays?
FLuc modulator: 1%; ELG1 genotox: inconclusive; ELG1 repair inh: 20%; NPC1 prom act: 9%; Rab9 prom act: -2%; SMN2 splice enh: -50%

How did COc1ccccc1CNC(=O)c1cc(S(=O)(=O)N2CCCCCC2)cn1C do in these assays?
FLuc modulator: -3%

What do the screens show for `COc1cc(OC)c(NC(=O)c2ccccc2F)cc1Cl`?
FLuc modulator: inconclusive; ELG1 genotox: 3%; ELG1 repair inh: 5%; NPC1 prom act: 6%; Rab9 prom act: 14%; SMN2 splice enh: 13%

High-throughput results as filed in PubChem BioAssay.
